BL2 CD40 inh – CD40 pathway inhibition in BL2 cells | BL2 NF-kB luciferase reporter, CD40L-induced, 4 h | inhibition, % at 10 µM | hit rate 0.94% among 83,000;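 active = mean inhibition of at least 50% with a set share of replicates also reaching that level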;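 note: 0% = neutral control wells and 100% = IKK inhibitor VII at 50 µM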
Starred values were filed as active, the others as inactive; [ ] = remark or other dose. The sample as a whole holds a higher share of hits than the screen did.

SMILES	BL2 CD40 inh
N#C[C@H]1[C@@H](c2ccccc2-c2cccc(F)c2)[C@H](CO)N1C(=O)CN1CCOCC1	-7.3[25 µM]
C[C@@H]1CN([C@H](C)CO)C(=O)c2cc(NC(=O)Nc3ccc(C(F)(F)F)cc3)ccc2O[C@@H](C)CCCCO[C@@H]1CN(C)CC1CCCCC1	42.8[25 µM]
C[C@H](CO)N1C[C@H](C)[C@H](CN(C)Cc2ccc(C(F)(F)F)cc2)OCc2ccccc2-c2ccccc2C1=O	14.6
Cc1ccc(-c2cc(C(=O)NCc3ccco3)c3ccccc3n2)o1	-9.5
CC(C)[C@H](C)NC(=O)N(C)C[C@H]1OCc2ccccc2-c2c(n(C)c3ccccc23)C(=O)N([C@H](C)CO)C[C@@H]1C	5.6
Cn1nnnc1SCC(=O)N1N=C(c2cccs2)CC1c1cccs1 (stereo not drawn)	-29.1
O=C(c1ccccc1F)N1CC[C@@H]2[C@H](CO)Nc3ccc(Br)cc3[C@@H]21	-49.1
COCC(=O)N1CC2(CCN(Cc3ccccc3)CC2)c2c([nH]c3cc(OC)ccc23)[C@H]1CO	-19.4[25 µM]
CCCCCCCC[n+]1cccc2c3ccccc3ccc21	93.2*
CC(S(=O)(=O)c1ccccc1)S(=O)(=O)c1ccccc1	6.0
O=S(=O)(CC(CN1CCCC1)N1CCCC1)c1ccc2ccccc2c1 (stereo not drawn)	51.7*
C/C=C/c1ccc(C2[C@@H]3CN(S(=O)(=O)c4cccc(OC)c4)C[C@H]2N3)cc1 (stereo partly drawn)	6.4[25 µM]
C[C@@H]1CN([C@H](C)CO)C(=O)CCCn2cc(nn2)CO[C@@H]1CN(C)C(=O)Nc1ccc(N2CCCCC2)cc1	-3.7[25 µM]
O=C(Cc1ccccc1)N1CC[C@@H]2[C@H]1c1cc(-c3cccc(F)c3)ccc1N[C@@H]2CO	69.8*[25 µM]
C[C@@H]1CN(C)C(=O)Cc2cc(N(C)C)ccc2O[C@H]1CN(C)C	2.1
CC(=O)N1[C@@H]2CN(CC(F)(F)F)C[C@H]1C2c1ccc(Br)cc1 (stereo partly drawn)	0.2
CC(C)(C)[S@](=O)N1Cc2cc(C(=O)NCC(F)(F)F)nc(-c3cccc(-c4cccc(F)c4)c3)c2[C@@H]1CCO	79.9*[25 µM]
NC(=O)c1ccccc1NS(=O)(=O)c1ccc(S(=O)(=O)N2CCCC2)cc1	4.5
COC(=O)c1cc(-c2ccc(C)o2)nc2ccccc12	-37.0
CO[C@H]1CN(C)C(=O)c2ccc(NC(=O)C3CCC3)cc2OC[C@@H](C)N(Cc2cccnc2)C[C@H]1C	4.4
CN1C(=O)c2cc(NC(=O)C3CCCC3)ccc2OC[C@@H]2O[C@@H](CC(=O)NCCc3ccncc3)CC[C@H]21	1.7
O=C(Cc1cccnc1)N1CC(=O)N2[C@H](C1)[C@@H](c1ccc(C#CC3CCCC3)cc1)[C@@H]2CO	1.2
O=C(CCS(=O)(=O)c1ccccc1)N(CCCN1CCOCC1)c1nc2ccc(F)cc2s1	72.2*
Fc1ccc(-c2ccc(C3[C@@H]4CN(Cc5cccc(F)c5)C[C@H]3N4)cc2)cc1 (stereo partly drawn)	-3.8[25 µM]
N#C[C@@H]1N[C@H](CO)[C@@H]1c1ccc(C#Cc2ccccc2F)cc1	-43.1[25 µM]
SMILES	BL2 CD40 inh
O=C(c1ccncc1)N1CC[C@@H]2[C@H](CO)Nc3ccc(-c4ccc(F)cc4)cc3[C@@H]21	-47.0[25 µM]
CN1c2ccc(-c3cccc(F)c3)cc2[C@H]2[C@H](CCN2C(=O)C2CCC2)[C@H]1CO	37.7[25 µM]
O=C(NCC1CC1)[C@H]1[C@H](CO)[C@H]2Cn3c(ccc(-c4ccccc4)c3=O)[C@@H]1N2C(=O)C1CC1	-9.2[25 µM]
O=C(NCC[C@@H]1CC[C@H](NC(=O)C2CCCC2)[C@H](CO)O1)Nc1ccc(Cl)cc1	-35.2
CCC(=O)NC[C@@H]1[C@@H](c2ccc(C3=CCCC3)cc2)[C@@H](CO)N1CC1CC1	-3.6[25 µM]
CC1CCCC=CC2CC(OC(=O)CN(C)C)CC2C(O)C=CC(=O)O1 (stereo not drawn)	83.3*
O=C(Cc1ccccc1)N1CC[C@@H]2[C@H]1c1cc(C#Cc3cccc(F)c3)ccc1N[C@@H]2CO	82.1*[25 µM]
CC(C)C#Cc1ccc([C@H]2[C@@H](CO)N3C(=O)CN(S(=O)(=O)c4ccccc4)C[C@H]23)cc1	8.7[25 µM]
Cn1cccc1/C=N/NC(N)=S	4.1
